# A selection: hits, their analogues and other compounds. The true share with any hit is near 18%.
# VDR inh = vitamin D3 receptor (human) inhibition. P11473. VDR-SRC2-3 peptide fluorescence polarization, 2 h. Potency, µM, actives largely listed as inhibitors. hit rate 0.93% among 400,000
#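 Inhibition of the VDR/SRC2-3 peptide interaction is quantified by fluorescence polarization. Compounds (23 nl, pintool) incubate with the reagents for 2 hours at ambient room temperature.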
# TDP1 cell CPT = growth inhibition of DT40 Tdp1-/-;hTDP1 cells with camptothecin (screen for TDP1 inhibitors); chicken DT40 Tdp1-/-;hTDP1 cells + 20 nM CPT, ATP luminescence, 48 h; Potency, µM (series often up to 46.2 µM), usual class: inhibitors; hit rate 12% among 420,000; AID 686979; further: nearly all actives have a fitted effect of over 55% in size
#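 Chicken DT40 Tdp1-/- cells stably complemented with human TDP1 were seeded at 400 cells/well in medium containing 20 nM camptothecin, exposed to pin-transferred compounds, and grown at 37 °C for at least 48 hr. Viability was read as ATP luminescence.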
# TDP1 inh = inhibitors of human tyrosyl-DNA phosphodiesterase TDP1; Q9NUW8; recombinant TDP1, AlphaScreen DNA substrate cleavage; Potency, µM (titrated, usually from 130 µM), most hits filed as inhibitors; hit rate 0.28% among 350,000; AID 485290; further: nearly all actives have a fitted effect of over 40% in size
#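 Recombinant human Tdp1 (E. coli-expressed, 1 nM final) preincubated with compounds 15 min at room temperature, then 5'-biotin/3'-phosphotyrosine-FITC DNA substrate (15 nM final) added for 5 min. AlphaScreen beads (10 ug/ml final) added 10 min; cleavage lowers signal.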
# PLK1 PBD block = PLK1 (human) polo-box domain binding inhibition. hit rate 2.8% among 360,000. AID 720504. Potency, µM, actives largely listed as inhibitors. P53350. Plk1 PBD binding of FITC phosphopeptide, fluorescence polarization; further: series mostly up to about 57 µM; nearly all actives have a fitted effect of over 65% in size
# GCN5L2 inh = GCN5L2 (KAT2A) acetyltransferase inhibition; hit rate 0.21% among 390,000; GCN5L2 HAT assay, ThioGlo1 CoA-SH fluorescence; Potency, µM (top dose mostly 58.9 µM), actives largely listed as inhibitors; Q92830; AID 504327
# Target sequence (Q92830 whole entry, looked up): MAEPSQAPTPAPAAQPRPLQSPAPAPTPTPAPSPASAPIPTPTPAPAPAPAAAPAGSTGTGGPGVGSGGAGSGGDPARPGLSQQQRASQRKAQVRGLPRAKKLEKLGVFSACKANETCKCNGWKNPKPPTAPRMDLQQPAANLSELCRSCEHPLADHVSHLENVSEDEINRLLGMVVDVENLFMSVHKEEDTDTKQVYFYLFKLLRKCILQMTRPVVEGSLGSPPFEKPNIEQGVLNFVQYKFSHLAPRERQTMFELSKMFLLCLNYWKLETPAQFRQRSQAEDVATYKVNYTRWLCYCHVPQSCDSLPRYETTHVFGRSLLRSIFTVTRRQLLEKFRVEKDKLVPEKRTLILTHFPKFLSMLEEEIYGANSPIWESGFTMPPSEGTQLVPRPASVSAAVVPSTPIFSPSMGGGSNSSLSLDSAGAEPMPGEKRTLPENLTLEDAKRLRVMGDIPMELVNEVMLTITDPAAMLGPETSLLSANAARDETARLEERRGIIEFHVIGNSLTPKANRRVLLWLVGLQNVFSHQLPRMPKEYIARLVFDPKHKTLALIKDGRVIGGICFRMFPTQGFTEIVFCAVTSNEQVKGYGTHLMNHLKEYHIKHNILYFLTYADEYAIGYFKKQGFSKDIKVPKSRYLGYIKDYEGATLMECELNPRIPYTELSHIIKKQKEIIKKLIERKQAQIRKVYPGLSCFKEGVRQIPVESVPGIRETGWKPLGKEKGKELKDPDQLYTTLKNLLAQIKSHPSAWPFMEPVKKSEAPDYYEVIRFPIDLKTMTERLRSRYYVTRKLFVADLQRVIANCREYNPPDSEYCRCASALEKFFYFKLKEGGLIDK
#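 Fluorescence readout, Ex340nm/Em540nm: ThioGlo1 (50uM final) reacts with free CoA thiol released as 20nM GCN5L2 acetylates H3(1-25) peptide (75uM) using acetyl-CoA (70uM). Compound and enzyme sat 15 min beforehand; 20 min room-temperature reaction.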
# DT40 TDP1 no CPT = qHTS for Inhibitors of human tyrosyl-DNA phosphodiesterase 1 (TDP1): qHTS in cells in absence of CPT. hit rate 15% among 420,000. AID 686978, 2013. DT40 Tdp1-/- hTDP1 cells, no CPT, ATP luminescence, 48 h. Potency, µM (titrated, usually from 46.2 µM), most hits filed as inhibitors; further: nearly all actives have a fitted effect of over 55% in size
#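 Luminescent ATP content (CellTiter-Glo) served as the growth readout. Knockout chicken DT40 cells expressing human TDP1 were exposed to compounds without camptothecin for a minimum 48 hr at 37 °C.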
# A number is an active result; – = inactive; ? = inconclusive; · = no result shown; [ ] = another dose, or the depositor's remark. The call rests on the fitted dose curve; in most records, active means well fitted curve in the direction sought with a large enough effect; inconclusive means small, poorly fitted or top-dose-only effect, or another doubt; inactive means no such curve, though single readings can be large; an effect the other way counts as inactive or inconclusive.
SMILES,VDR inh,TDP1 cell CPT,TDP1 inh,PLK1 PBD block,GCN5L2 inh,DT40 TDP1 no CPT
CCC(NC(=O)c1cc(COc2ccc(OC)cc2Cl)on1)c1ccncc1 (stereo unspecified),?,?,–,–,?,12µM
CC(C)(C)OC(=O)CC(=O)NNC(=O)c1nc2ccccc2[nH]1,·,·,–,·,·,·
O=C(CCc1ccccc1Cl)NC1CCCN(c2ccc(C(F)(F)F)cn2)C1 (stereo unspecified),–,?,–,–,–,–
O=C(NCc1nc2ccccc2[nH]1)C1=C[C@H](c2ccccc2)C[C@H](OCc2ccc(CO)cc2)O1,–,?,–,–,–,?
COc1cc(OC)cc(-c2c(-c3cccs3)c3cc(-c4cccc5[nH]ccc45)ccc3n2C)c1,–,?,–,–,–,?
CCc1nn2c(=O)c(S(=O)(=O)Nc3ccc(C)cc3C)c(C)nc2s1,–,?,–,·,–,?
CCCSc1ccc([C@@H]2[C@H]3C(=O)N(CC)C(=O)[C@H]3[C@]3(C(=O)OC)CCCCN23)cc1,–,?,–,–,–,16µM
COCCN(Cc1ccccc1)C(=O)c1cc(-c2ccc(OC)c(OC)c2)nc2ccccc12,–,?,–,–,–,?
COc1cccc(-c2cnc(C(O)c3ccc(Cl)c(F)c3)[nH]2)c1 (stereo unspecified),·,15µM,·,–,·,?
CCOc1cc(C=C(C#N)C#N)ccc1Oc1ccc([N+](=O)[O-])cn1,?,18µM,–,–,–,13µM
CC(C)CNC(=O)c1cc(-c2ccco2)on1,–,15.8µM,–,–,–,17.8µM
C=CCSC(=C(C#N)C#N)c1cc2c([nH]1)CCCC2,–,10µM,–,–,–,12µM
COc1ccc(-c2nc3ccccc3o2)cc1NC(=O)C(C)(C)Oc1ccc(Br)cc1,–,·,–,·,–,·
Cc1cnc(C)c(-c2ccc(O)c(CN3CCN(C=O)CC3)c2)n1,·,–,·,·,·,–
CCCn1nc(-c2ccccc2)c2nc3ccccc3nc21,–,–,–,17µM,–,–
CCOc1ccc(NC(=O)CSC2=Nc3ccccc3C3=NC(CC(=O)NCc4ccco4)C(=O)N23)cc1 (stereo unspecified),–,15µM,–,·,–,23µM
CCOC(=O)C1CCCN(C(=O)Cn2nc(C)n3c(cc4c(OC)cccc43)c2=O)C1 (stereo unspecified),–,–,–,27µM,–,?
O=[N+]([O-])c1ccc(NCCCc2ccccc2)cc1,·,?,·,–,·,18µM
COc1ccc(CCNCc2cc(C)n(-c3ccc(OC)cc3)c2C)cc1,–,16µM,·,–,–,?
C=C(C#N)C(=O)OCC,·,·,–,·,·,·
COc1ccc(S(=O)(=O)NCC(c2ccc3c(c2)OCO3)N2CCOCC2)cc1 (stereo unspecified),–,–,–,–,–,–
COc1ccc(OCCN2CCC(C(=O)NC(c3ccc(C)cc3)c3ccccn3)CC2)cc1 (stereo unspecified),·,–,·,–,·,–
OCC1(CO)COC(CCc2ccccc2)=N1,–,–,·,–,–,–
Cc1nn(Cc2ccccc2Cl)c2sc(C(=O)NCc3ccc4c(c3)OCO4)cc12,–,?,–,–,–,?
O=c1c(S(=O)(=O)c2ccccc2)cn(Cc2ccc(F)cc2)c2cc(N3CCCCC3)c(F)cc12,–,?,–,·,–,?
SMILES,VDR inh,TDP1 cell CPT,TDP1 inh,PLK1 PBD block,GCN5L2 inh,DT40 TDP1 no CPT
NC(=O)c1c(NC(=O)c2cccnc2)sc2c1CCCC2,–,–,–,–,?,–
CCN(CC)S(=O)(=O)c1cc(NC(=O)CNc2cccc(S(=O)(=O)N3CCCC3)c2)ccc1C,–,3.3µM,–,–,–,2.6µM
Cc1cc(C)c(Cn2c3ccccc3c3cnn(CC(=O)N4CCCCCC4)c(=O)c32)c(C)c1,–,23µM,–,·,–,23µM
Cc1csc2nc(COc3ccccc3NC(=O)c3ccco3)cc(=O)n12,–,–,–,·,–,?
CCOc1cccc(C(=O)N(Cc2ccco2)C2CCS(=O)(=O)C2)c1 (stereo unspecified),–,–,–,–,–,–
COc1ccc(/C=N/OCC(=O)N=Nc2c(O)[nH]c3ccc(Br)cc23)cc1OC,–,26µM,–,–,–,23µM
CCO[C@H]1OC(C(=O)NCc2nc3ccccc3[nH]2)=C[C@@H](C2CC2)[C@@H]1CCCO,–,0.82µM,–,–,–,0.58µM
Cc1noc(C)c1CSc1ccccc1C(=O)N1CCN(c2ccccc2)CC1,–,?,–,–,–,?
COc1ccccc1-c1nc(SCC(=O)Nc2ccc(C)c(C)c2)n[nH]1,–,23µM,–,·,–,23µM
O=C(Nc1ccc2c(c1)CCC2)c1cccc(S(=O)(=O)N2CCN(c3ccccc3)CC2)c1,–,–,–,–,–,–
FC(F)(F)c1ccc(-c2nc3ccccc3s2)cc1,·,–,·,–,·,–
CC(=O)O[C@H]1[C@H](C)OC=C[C@@H]1OC(C)=O,–,?,·,–,–,16µM
Cc1cc(C)cc(OCC(=O)N(Cc2ccco2)Cc2ccccc2Cl)c1,–,21µM,–,·,–,21µM
CC(C)Oc1ccc(C(=O)N(Cc2ccc(N(C)C)cc2)Cc2ccco2)cc1,–,?,–,·,–,13µM
C[C@H]1CN(CCc2ccccc2)C(=O)[C@@H]1CC(=O)Nc1ccc(Br)cc1,·,–,·,–,·,–
Cn1cccc1C(=O)N1CCC2(CCCN(c3ccccc3)C2)CC1,?,?,·,·,–,?
COc1ccc2noc3c2c1C(=O)c1ccccc1-3,?,15µM,·,0.38µM,·,18µM
Cc1ccc(C2=CC(=O)C[C@H](c3ccc(Cl)cc3)C2)cc1,–,23.1µM,–,–,–,?
O=C(NCCSCc1ccccc1Cl)C1CCN(S(=O)(=O)Cc2ccccc2)CC1,–,–,–,·,–,?
O=S(=O)(c1cccc(C(F)(F)F)c1)n1c(/C=C/c2ccccc2)nc2ccccc21,–,8.2µM,–,·,–,10µM
Cc1ccccc1CNC(=O)c1cc(COc2ccc(F)cc2F)on1,–,?,·,–,–,–
O=C(NCC(c1ccc2c(c1)OCO2)N1CCN(c2ccccc2F)CC1)c1ccccc1F (stereo unspecified),–,12µM,–,·,–,15µM
Fc1ccc(-c2c[nH]c(=S)n2Cc2ccccc2)cc1,?,21µM,–,–,–,?
CC(=O)c1c(N2CCOCC2)nc2ccc(Cl)cc2c1-c1ccccc1,–,–,–,–,–,–
COc1ccccc1/C=C/C(C)=O,–,–,–,–,–,–
CCC(c1nnnn1CCOC)N(Cc1ccc(C)cc1)Cc1cc2cc(OC)ccc2[nH]c1=O (stereo unspecified),–,?,?,–,–,7.3µM
CCO[C@H]1OC(C(=O)NCc2nc3ccccc3[nH]2)=C[C@@H](c2ccccc2)[C@@H]1CCCO,–,?,–,–,–,?
CCOc1cc2c(cc1OCC)C(CC(=O)OC)N(C(=O)Nc1cc(OC)ccc1OC)CC2 (stereo unspecified),–,20.6µM,–,·,–,14.6µM
CCOCCn1c(CN2CCN(C)CC2)nc2c1c(=O)n(C)c(=O)n2C,–,–,·,–,–,–
